Test results as given in PubChem BioAssay AID1159580 (chemical genetic matrix, 2015).
Several values for one entry are separate records, joined by “and”; a condition that tells them apart may be missing. Equal entries are not always repeated. The campaign covered roughly 5,500 compounds. About 2,000 (36%) were called active. Not shown: some 18% with an inconclusive outcome. Cut-off read from the data, not from the text of the source: active = normalized growth mostly below about 0.91 (no sharp cut-off); inconclusive = no clear call, values can overlap the other calls; inactive = mostly above about 0.92. Some of the results follow.

Assay: chemical genetic growth profiling, strain panel (AID 1159580);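 note: tested at 20 µM; growth read once vehicle control cultures reached saturation at 30 °C; 1 = growth at the plate median or of vehicle wells; lower values mean less growth of the strain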
Conditions: S. cerevisiae deletion strains, growth OD

Measured: normalized growth

CC[C@@]1(C2O[C@@H](C3O[C@@](O)(CC)[C@H](C)C[C@@H]3C)C[C@@H]2C)CC[C@H]([C@]2(C)CCC3(C[C@H](O)[C@@H](C)[C@@H]([C@H](C)[C@@H](OC)[C@H](C)C(=O)O)O3)O2)O1 (stereo not given in full)
inactive: locus YAL013W, strain DEP1, hits give low values 0.998 | locus YAL021C, strain ccr4, hits give low values 0.924 | locus YAL030W, strain snc1, hits give low values 1.03 | locus YBL061C, strain skt5, hits give low values 1.04 | locus YBR009C, strain hhf1, hits give low values 1.02 | locus YBR021W, strain FUR4, hits give low values 1.05 | locus YBR023C, strain chs3, hits give low values 1.03 | locus YBR171W, strain sec66, hits give low values 0.974 | locus YBR229C, strain ROT2, hits give low values 1.03 | locus YBR231C, strain swc5, hits give low values 1.06 | locus YBR279W, strain paf1, hits give low values 1.03 | locus YCL011C, strain gbp2, hits give low values 0.991 | locus YCL016C, strain dcc1, hits give low values 1.02 | locus YCL029C, strain bik1, hits give low values 0.982 | locus YCL069W, strain vba3, hits give low values 0.998 | locus YCR088W, strain abp1, hits give low values 0.966 | locus YDL005C, strain med2, hits give low values 1.06 | locus YDL035C, strain GPR1, hits give low values 1.04 | locus YDL040C, strain nat1, hits give low values 1.03 | locus YDL074C, strain BRE1, hits give low values 0.994 | locus YDL101C, strain DUN1, hits give low values 0.99 | locus YDL134C, strain PPH21, hits give low values 1.05 | locus YDL185W, strain tfp1, hits give low values 0.96 | locus YDL192W, strain arf1, hits give low values 0.999 | locus YDR001C, strain nth1, hits give low values 0.972 | locus YDR069C, strain doa4, hits give low values 1.03 | locus YDR101C, strain arx1, hits give low values 1.01 | locus YDR159W, strain sac3, hits give low values 1.02 | locus YDR162C, strain NBP2, hits give low values 1.01 | locus YDR195W, strain ref2 1.04 | locus YDR297W, strain sur2, hits give low values 1.04 | locus YDR318W, strain mcm21, hits give low values 0.98 | locus YDR334W, strain swr1, hits give low values 0.987 | locus YDR335W, strain msn5, hits give low values 1.02 | locus YDR388W, hits give low values 1.01 | locus YDR392W, strain spt3, hits give low values 1.08 | locus YDR502C, strain sam2, hits give low values 0.983 | locus YEL003W, strain gim4, hits give low values 1 | locus YEL037C, strain rad23, hits give low values 1.01 | locus YEL061C, strain CIN8 (second series), hits give low values 1.01 | locus YEL061C, strain CIN8, hits give low values 0.99 | locus YER015W, strain faa2, hits give low values 1.01 | locus YER016W, strain bim1, hits give low values 1.01 | locus YER110C, hits give low values 1.01 | locus YER111C, strain swi4, hits give low values 1.04 | locus YER155C, strain BEM2 (second series), hits give low values 1.08 | locus YER155C, strain BEM2, hits give low values 0.999 | locus YER167W, strain BCK2, hits give low values 0.992 | locus YFR010W, strain ubp6, hits give low values 1.02 | locus YGL078C, strain dbp3, hits give low values 0.994 | locus YGL086W, strain mad1, hits give low values 1 | locus YGL167C, strain pmr1, hits give low values 1.05 | locus YGL173C, strain kem1, hits give low values 1.04 | locus YGL227W, strain vid30, hits give low values 1 | locus YGL240W, strain doc1, hits give low values 1.04 | locus YGL248W, strain PDE1, hits give low values 0.991 | locus YGL253W, strain hxk2, hits give low values 0.983 | locus YGR078C, strain PAC10, hits give low values 0.994 | locus YGR135W, strain pre9, hits give low values 0.971 | locus YGR252W, strain gcn5, hits give low values 0.976 | locus YHR013C, strain ard1, hits give low values 1.03 | locus YHR027C, strain rpn1, hits give low values 1.05 | locus YHR030C, strain SLT2, hits give low values 1.01 and 0.966 | locus YHR079C, strain IRE1 (second series), hits give low values 0.991 | locus YHR079C, strain IRE1, hits give low values 0.956 | locus YHR094C, strain hxt1, hits give low values 1.02 | locus YHR129C, strain ARP1, hits give low values 1 | locus YHR142W, strain chs7, hits give low values 0.966 | locus YHR200W, strain rpn10, hits give low values 0.986 | locus YIL066C, strain RNR3, hits give low values 1 | locus YIL073C, strain SPO22, hits give low values 0.915 | locus YIL125W, strain kgd1, hits give low values 0.993 | locus YIR030C, strain dcg1, hits give low values 1 | locus YJL092W, strain hpr5, hits give low values 0.973 | locus YJL095W, strain BCK1 (second series), hits give low values 1.04 | locus YJL095W, strain BCK1, hits give low values 0.972 and 0.975 | locus YJL115W, strain asf1, hits give low values 1.02 | locus YJL134W, strain LCB3, hits give low values 1.01 | locus YJL154C, strain vps35, hits give low values 0.963 | locus YJL164C, strain tpk1, hits give low values 0.993 | locus YJL166W, strain qcr8, hits give low values 1.04 | locus YJL168C, strain set2, hits give low values 1.03 | locus YJL187C, strain SWE1 (second series), hits give low values 0.98 | locus YJR043C, strain POL32, hits give low values 1.05 | locus YJR066W, strain TOR1, hits give low values 0.941 | locus YKL009W, strain mrt4, hits give low values 1 | locus YKL068W, hits give low values 0.998 | locus YKL085W, strain MDH1 (second series), hits give low values 0.942 | locus YKL085W, strain MDH1, hits give low values 0.942 | locus YKL160W, strain elf1, hits give low values 1.01 | locus YKL190W, strain CNB1, hits give low values 0.981 | locus YKR001C, strain vps1, hits give low values 1.03 | locus YKR026C, strain gcn3, hits give low values 0.979 | locus YKR091W, strain srl3, hits give low values 0.999 | locus YLL001W, strain dnm1, hits give low values 1.02 | locus YLL026W, hits give low values 1 | locus YLL041C, strain sdh2, hits give low values 1.01 | locus YLR027C, strain aat2, hits give low values 0.995 | locus YLR039C, strain RIC1, hits give low values 1.32 | locus YLR058C, strain SHM2, hits give low values 0.989 | locus YLR102C, strain apc9, hits give low values 1.02 | locus YLR113W, strain HOG1, hits give low values 0.947 | locus YLR221C, strain rsa3, hits give low values 0.988 | locus YLR258W, strain gsy2, hits give low values 1.03 | locus YLR262C, strain YPT6, hits give low values 1.07 | locus YLR268W, strain sec22, hits give low values 0.987 | locus YLR320W, strain mms22, hits give low values 1.02 | locus YLR330W, strain CHS5, hits give low values 0.994 | locus YLR342W, strain FKS1 (second series), hits give low values 1.05 | locus YLR342W, strain FKS1, hits give low values 1.01 | locus YLR357W, strain rsc2, hits give low values 1.01 | locus YLR370C, strain arc18, hits give low values 0.979 | locus YLR371W, strain rom2, hits give low values 1.01 | locus YLR384C, strain iki3, hits give low values 1.05 | locus YLR418C, strain cdc73, hits give low values 0.993 | locus YML016C, strain PPZ1, hits give low values 0.996 | locus YML032C, strain rad52, hits give low values 1.01 | locus YML120C, strain ndi1, hits give low values 1.01 | locus YML124C, strain tub3, hits give low values 1.01 | locus YMR058W, strain fet3, hits give low values 1.01 | locus YMR078C, strain ctf18, hits give low values 1.02 | locus YMR125W, strain sto1, hits give low values 0.982 | locus YMR129W, hits give low values 0.999 | locus YMR205C, strain PFK2, hits give low values 1.01 | locus YMR223W, strain ubp8, hits give low values 0.983 | locus YMR263W, strain SAP30, hits give low values 0.967 | locus YMR307W, strain GAS1, hits give low values 1.23 | locus YNL067W, strain RPL9B, hits give low values 0.959 | locus YNL071W, strain lat1, hits give low values 1.01 | locus YNL128W, strain TEP1, hits give low values 0.956 | locus YNL153C, strain GIM3, hits give low values 0.997 | locus YNL183C, strain NPR1, hits give low values 0.941 | locus YNL209W, strain ssb2, hits give low values 1.05 | locus YNL233W, strain BNI4, hits give low values 1 | locus YNL248C, strain rpa49, hits give low values 1.03 | locus YNL250W, strain rad50, hits give low values 0.998 | locus YNL271C, strain bni1, hits give low values 1.01 | locus YNL298W, strain CLA4, hits give low values 0.993 | locus YNL307C, strain MCK1, hits give low values 1.05 | locus YNL322C, strain KRE1 (second series), hits give low values 0.962 | locus YNL322C, strain KRE1, hits give low values 0.99 | locus YNR049C, strain mso1, hits give low values 0.985 | locus YNR052C, strain pop2, hits give low values 0.988 | locus YOL012C, strain htz1 1.01 | locus YOL147C, strain pex11, hits give low values 1.01 | locus YOR001W, strain rrp6, hits give low values 1.02 | locus YOR061W, strain CKA2, hits give low values 1 | locus YOR069W, strain VPS5, hits give low values 1 | locus YOR070C, strain gyp1, hits give low values 1.03 | locus YOR080W, strain dia2, hits give low values 1.03 | locus YOR083W, strain WHI5, hits give low values 1.01 | locus YOR136W, strain idh2, hits give low values 0.99 | locus YOR144C, strain elg1, hits give low values 1.01 | locus YOR184W, strain ser1, hits give low values 0.977 | locus YOR231W, strain MKK1, hits give low values 0.974 | locus YOR265W, strain rbl2, hits give low values 1.04 | locus YOR290C, strain snf2, hits give low values 0.978 | locus YOR316C, strain cot1, hits give low values 1.01 | locus YPL051W, strain arl3, hits give low values 1.01 | locus YPL055C, strain LGE1, hits give low values 1.01 | locus YPL078C, strain atp4, hits give low values 1.05 | locus YPL106C, strain sse1, hits give low values 1.08 | locus YPL240C, strain hsp82, hits give low values 1.04 | locus YPL241C, strain CIN2, hits give low values 1.01 | locus YPL256C, strain CLN2, hits give low values 0.993 | locus YPR119W, strain clb2, hits give low values 1.02 | locus YPR141C, strain kar3, hits give low values 0.993 | locus YPR163C, strain tif3, hits give low values 1.05 | locus YPR167C, strain met16, hits give low values 0.991 | strain wtn01, hits give low values 0.99
